# Laboratory results: PubChem BioAssay (NCATS)
# Values joined by “and” are separate entries in the source; they are usually repeats but may differ in a detail not shown here. Equal values may be shown once. Inconclusive results are not listed. A call without a number means that no potency is given here. A number with no mark means an inactive call. Active and inactive are the calls of the source. Calls follow the shape of the dose curve; as a rule, active = well fitted curve in the direction sought with a large enough effect; inconclusive = small, poorly fitted or top-dose-only effect, or another doubt; inactive = no such curve, though single readings can be large; an effect the other way counts as inactive or inconclusive.
# Tests used:
# [1] = molecular target: Cellular tumor antigen p53 (Homo sapiens) (UniProt P04637); test: Primary qHTS for small molecule compounds that upregulate eGFP-tagged delta133p53alpha (in N-terminal) cells. (AID 2060322); settings: NCI-H358 eGFP-delta133p53alpha fluorescence, 24 h; activation: active compounds read high; also: nearly all actives have a fitted effect of over 75% in size; also: potency is read from the fitted curve at half-maximal effect;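 as to activation: cells pre-induced with doxycycline then dosed without doxycycline; series mostly up to about 56 µM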
# Chain of Cellular tumor antigen p53 (Homo sapiens) (P04637 whole entry, looked up): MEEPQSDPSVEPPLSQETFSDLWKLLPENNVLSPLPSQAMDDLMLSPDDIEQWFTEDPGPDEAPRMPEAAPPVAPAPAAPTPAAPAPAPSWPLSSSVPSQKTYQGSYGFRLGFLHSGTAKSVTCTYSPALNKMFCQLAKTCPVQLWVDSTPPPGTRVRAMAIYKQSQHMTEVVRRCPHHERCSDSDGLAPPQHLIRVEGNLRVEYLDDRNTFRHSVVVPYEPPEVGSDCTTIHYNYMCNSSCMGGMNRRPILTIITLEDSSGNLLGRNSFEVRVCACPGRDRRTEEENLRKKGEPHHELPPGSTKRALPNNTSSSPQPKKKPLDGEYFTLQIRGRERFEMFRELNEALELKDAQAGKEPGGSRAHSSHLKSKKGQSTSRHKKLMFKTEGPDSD
# Summary of the method: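 NCI-H358 cells pre-induced 24 h with 10 ng/ml doxycycline for eGFP-delta133p53alpha, plated dox-free and exposed 24 h at 37C to titrated compounds. Fixed, Hoechst-stained; gated GFP peak intensity by laser scanning cytometry, normalized to DMSO (0%) and 57.5 uM 5-azacytidine (100%).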
# [2] = molecular target: Aldehyde dehydrogenase, mitochondrial (Homo sapiens) (UniProt P05091); test: qHTS for Inhibitors of the Aldehyde Dehydrogenase Family (ALDH2) Primary screen (AID 2061308); also: nearly all actives have a fitted effect of over 55% in size
# [3] = molecular target: Retinaldehyde dehydrogenase 3 (Homo sapiens) (UniProt P47895); test: qHTS for Inhibitors of the Aldehyde Dehydrogenase Family (ALDH1A3) Validation screen (AID 2061312); also: nearly all actives have a fitted effect of over 45% in size; also: potency is read from the fitted curve at half-maximal effect
# [4] = molecular target: Retinaldehyde dehydrogenase 3 (Homo sapiens) (UniProt P47895); test: qHTS for Inhibitors of the Aldehyde Dehydrogenase Family (ALDH1A3) Primary screen (AID 2061315)
SMILES,activation [1],Potency [2],Potency [3],Potency [4],Potency [1]
CC1CCN(c2cc(NC(=O)c3ccccc3)ncn2)CC1,22.4%,inactive,inactive,inactive,
CC(NCCCc1cccc(C(F)(F)F)c1)c1cccc2ccccc12 (stereo not given),-2.86%,inactive,inactive,inactive,
O=C(O)c1cccc(S(=O)(=O)N2CCc3ccccc3C2)c1,-7.64%,inactive,inactive,inactive,
CC(=O)[C@H]1CC[C@H]2[C@@H]3C=CC4=CC(=O)CC[C@@]4(C)[C@@H]3CC[C@]12C,-8.47% and 12.4%,inactive,inactive,inactive,
O=C(Nc1nc2ccccc2n1CCc1ccccc1)c1ccccc1,6.68%,inactive,inactive,inactive,
C(#Cc1cccc(CN2CCOCC2)c1)CCN1CCCCC1,-4.3%,inactive,20 µM (active),inactive,
CN(C)c1nc(NC2CCC(NCCc3ccc(Br)cc3OC(F)(F)F)CC2)nc2ccccc12 (stereo not given),,inactive,inactive,inactive,13.5 µM (active)
NC(=O)c1ccc(F)c2c1C[C@@H](N(C1CCC1)C1CCC1)CO2,-11.5%,inactive,inactive,inactive,
CN(C)CCC[C@]1(c2ccc(F)cc2)OCc2cc(C#N)ccc21,0.477%,inactive,inactive,inactive,
COc1cc(N2CCOCC2)ccc1NC(=O)c1csc(-c2cccnc2)n1,24.8%,inactive,inactive,inactive,
